Each structure is given as a SMILES string. Results filed as inconclusive are left out. Calls of active or inactive are those of the source. Calls come from the whole dose curve; as a rule, active = well fitted cell-killing curve with a large enough effect; inconclusive = small, poorly fitted or top-dose-only effect, or effect the other way; inactive = no such curve, though single readings can be large or run the other way.
Potency is the fitted concentration of half-maximal effect.

The experiment in a line: Quantitative High-Throughput drug screen in 47 multiple myeloma cell lines against the NCATS MIPE library collection: Karpas25_ECACC cell viability assay (AID 1918968; note: nearly all actives have a fitted effect of over 35% in size). The note with it: Karpas25 myeloma viability, CellTiter-Glo ATP, 48 h; series mostly up to 45.8 µM; viability (% of control): at the top concentration. The method in brief: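 We plated 500 myeloma cells per well, pinned in MIPE 4.0 compounds, and incubated for 48 hours at 37C. ATP was then quantified with CellTiter-Glo, with DMSO and media-only wells defining 100% and 0%.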
Background: Cellular ATP, detected with luciferase, serves as a proxy for viable cell number.
In the case of `C1=C2CCCN[C@H]2[C@@H]2C[C@H]1[C@@H]1CCCCN1C2`, the “viability (% of control)” value was 108% (inactive).
With `Cc1c(C(=O)Nc2cccc(C(F)(F)F)c2)cc(-c2ccccc2)n1CCCN1CCOCC1`, the Potency is 11.8 µM (active).
In the case of `COc1cc2cc(c1Cl)N(C)C(=O)C[C@H](OC(=O)C(C)C)[C@]1(C)O[C@H]1[C@H](C)[C@@H]1C[C@@](O)(NC(=O)O1)[C@H](OC)C=CC=C(C)C2`, the “viability (% of control)” value was 7.01% (inactive).
On to `O=S(=O)(CC1CS1)c1ccc(Oc2ccccc2)cc1` (centres undefined), for which the Potency is 16.6 µM (active).
As for `CCCC[N+]1(C)[C@H]2CC(OC(=O)[C@H](CO)c3ccccc3)C[C@H]1[C@H]1O[C@H]12` (some centres undefined), the “viability (% of control)” value was 105% (inactive).
As to `O=c1[nH]c2ccc(Cl)cc2c(N[C@@H]2CN3CCC2CC3)c1-c1nc2ccccc2[nH]1`, the Potency was 0.235 µM (active).
Consider `CCN1CCN(C(=O)Cc2ccc(Nc3ncc(F)c(Nc4ccc(C(=O)Nc5ccccc5Cl)cc4)n3)cc2)CC1`, for which the Potency was 2.35 µM (active).
For the compound `CCOP(=O)(OCC)C(C)NC(=O)N(CCCl)N=O` (centres undefined), the “viability (% of control)” value was 128% (inactive).
Take `Cc1ccccc1-n1c(Cn2cnc3c(N)ncnc32)nc2cccc(C)c2c1=O`: the Potency is 0.187 µM (active).
Take `CC(C)N(CCNC(=O)CN1CCCC1=O)C(C)C`: the “viability (% of control)” value is 92.4% (inactive).
For the compound `CC(C)[C@]12O[C@@H]1[C@@H]1O[C@]13[C@]1(O[C@H]1C[C@@H]1C4=C(CC[C@@]13C)C(=O)OC4)[C@H]2O`, the “viability (% of control)” value is 2.18% (inactive).
Take `CC(N[C@H]1C[C@H]1c1ccccc1)c1ccc2c(c1)OCCO2` (some centres undefined): the “viability (% of control)” value is 95.8% (inactive).
`CCCCCC[C@H]1C(=O)O[C@H](C)[C@H](NC(=O)c2cccc(NC=O)c2O)C(=O)O[C@@H](C)[C@@H]1OC(=O)CC(C)C`: the Potency was 0.166 µM (active).
Consider `CC(C)(O)C=CC(=O)[C@](C)(O)[C@H]1[C@H](O)C[C@]2(C)[C@@H]3CC=C4[C@@H](C=C(O)C(=O)C4(C)C)[C@]3(C)C(=O)C[C@@]12C`, for which the Potency was 0.0296 µM (active).

These data come from PubChem BioAssay (NCATS).
